# This is a sample that favours compounds with a hit; in the whole collection about 1.9% have one here.
# Integrin act MD: integrin-mediated muscular dystrophy alleviation activation; AID 624291; Potency, µM (highest dose often 38.3 µM), for the others: top-dose activation, hits mostly activators; alpha7betagal myoblasts, beta-gal FDG fluorescence, 48 h; 350,000 tested, 0.064% active;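 further: potency means the concentration at half of the fitted maximal effect; 100% = response of the positive control SU9516; nearly all actives have a fitted effect of over 60% in size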
#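 alpha7betagal+/- myoblasts (passage 13, 250/well) treated 48 h at 37C with compounds at 1:260 dilution of DMSO stock. Lysed, then beta-galactosidase activity read as FDG fluorescence (ex 480/em 540) after 30 min, with pre-read for autofluorescence.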
# PKM2 act: activators of human pyruvate kinase M2. 260,000 tested, 0.34% active. purified PKM2, Kinase-Glo ATP luminescence, activation; response scale: 0% is enzyme alone, no compound. Potency, µM (highest dose often 57.5 µM), inactives show at the top dose activation, most hits filed as activators. AID 1631. P14618; further: potency means the concentration at half of the fitted maximal effect; on the % scale 0 is the no-effect control and ±100 the full control effect; nearly all actives have a fitted effect of over 55% in size
#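 hPK-M2, >95% pure; 0.1 mM ADP / 0.5 mM PEP final; imidazole pH7.2 buffer w/ 7 mM MgCl2, 50 mM KCl; 1 h RT; Kinase-Glo lum. Intermediate enzyme activity for dual inhibitor/activator qHTS.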
# IL2 activator: activates IL-2 in a cell-based reporter assay; IL-2 activation reporter assay, cell-based qHTS; stimulated with anti-CD3/CD4/CD28 beads; in transgenic mouse T cells; activation, % (series mostly up to about 46 µM); 360,000 tested, 0.065% active; AID 652025; in the data active means activation above about 50%; inconclusive means mostly about 30% to 49%; further: 0% is about no effect
#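 Quantitative HTS in unstimulated transgenic mouse T cells, with memory T cells as non-tolerant control and PMA/ionomycin as tolerance-bypass control. Compound pretreatment lasted 60 minutes before 18 h bead stimulation; EGFP/DsRed fluorescence read.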
# USP2a block: USP2a (human) protease inhibition; O75604; USP2 core, Ub-CHOP2 coupled fluorogenic reporter, 485/531; Potency, µM (titrated, usually from 38.3 µM), without a hit: at the highest dose activity change, negative = inhibition, hits mostly inhibitors; 330,000 tested, 0.01% active; AID 463254;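 further: potency means the concentration at half of the fitted maximal effect; plate controls were DMSO wells for no effect and full inhibition by NEM control for full effect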
#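 Cell-free coupled assay: 10nM USP2 core preincubated 30min RT with compound in Tris-HCl pH 8.0/CaCl2/CHAPS buffer, then 25nM Ub-CHOP2 and 25nM reporter substrate; fluorescence (Ex 485/Em 531) read after 60min RT, normalized to NEM inhibition, concentration-response curves fitted.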
# ClpP mod: qHTS Assay for Activators of ClpP; ATP-dependent Clp protease proteolytic subunit (Bacillus subtilis (strain 168)), P80244; purified B. subtilis ClpP, FRET peptide cleavage, 20 min; Potency, µM (highest dose often 57.5 µM), inactives show at the highest dose activity change, negative = active; 340,000 tested, 1.9% active; AID 651965, 2013; active means well fitted falling curve with a large enough effect; inconclusive means small, poorly fitted or top-dose-only effect; inactive means no such curve, though single readings can be large or run the other way; further: potency means the concentration at half of the fitted maximal effect; the source files actives as falling curves though it sought activators and does not explain the sign; nearly all actives have a fitted effect of over 65% in size
#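 FRET quenching reversal measured ClpP activation: 10 microg/mL B. subtilis ClpP at pH 8 with the FRET-FV decapeptide, read at 430 nm after 320 nm excitation. The 20-min minus 0-min signal was scaled between DMSO/no-enzyme wells and ADEP (5.8 microM final).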
# Pin1 inh: human Pin1 inhibition | Potency, µM (doses to about 115 µM), for the others: at the top dose activity, negative = inhibition, actives largely listed as inhibitors | 390,000 tested, 0.009% active | Pin1 FP peptide displacement, HiFluor488, 10 min | Q13526; active means well fitted inhibition curve with a large enough effect in the polarisation, with a control signal flat, not every such curve was filed as active; inconclusive means small, poorly fitted or top-dose-only effect, or effect the other way, or a change in a side signal; inactive means no such curve, though single readings can be large or run the other way; the % refers to the polarisation; further: potency means the concentration at half of the fitted maximal effect; on the % scale 0 is the no-effect control and ±100 the full control effect
# An asterisk follows results filed as active; u = inconclusive; x = not tested or not shown; [ ] = remark or other dose. Unless noted, the call rests on the fitted dose curve; in most records, active means well fitted curve in the direction sought with a large enough effect; inconclusive means small, poorly fitted or top-dose-only effect, or another doubt; inactive means no such curve, though single readings can be large; an effect the other way counts as inactive or inconclusive.
SMILES,Integrin act MD,PKM2 act,IL2 activator,USP2a block,ClpP mod,Pin1 inh
Cc1ccc(OCC(=O)Nc2cccc(S(=O)(=O)NC3=NCCCCC3)c2)cc1C,8%,-1%,-3,2%,14µM*,-1%
O=S(=O)(Cc1ccc(Cl)cc1)c1ccccc1-c1nnc(-c2ccccc2)o1,3%,-10%,-1,0%,32µM*,15%
CCc1ccc(NC(=O)CSC2=Nc3ccccc3C3=NC(CC(=O)NCc4ccccc4)C(=O)N23)cc1 (stereo unspecified),x,x,x,x,-2%,10%
COc1ccc(-c2nnc(N(C)C(=O)c3ccno3)s2)cc1,-4%,11%,1,-2%,22µM*,7%
COc1ccc(NC(=O)N2c3ccccc3C(C)=CC2(C)C)cc1,-16%,-5%,4,11%,x,-7%
Cc1ccccc1OCC(=O)NCC(=O)OCC(=O)c1ccc2c(c1)CCCC2,x,x,x,x,-5%,3%
CC(=O)N=c1sc2nc3ccccc3nc2n1N(C(C)=O)C(C)=O,23%,-4%,-2,0%,28µM*,6%
Cc1cccn2c(=O)c3cc(S(=O)(=O)c4ccc(F)cc4)c(=N)n(Cc4ccco4)c3nc12,-20%,0%,56*,4%,x,u
Cn1c2cc(Br)sc2c2cnn(Cc3ccc(F)cc3F)c(=O)c21,x,x,-1,-2%,x,4%
COc1nc(-c2ccccc2)cc(-c2ccc(OC)c(OC)c2)n1,20%,-7%,-3,-6%,22µM*,1%
N#Cc1c(N)n(C2CCCCC2)c2nc3ccccc3nc12,-13%,-27%,-1,-1%,32µM*,18%
Cc1ccc(C(=O)c2sc(Nc3ccc(F)cc3)nc2N)c(C)c1,x,x,x,x,-3%,7%
CCCCn1c(=O)[nH]c(=O)c2c1nc(-c1ccc(-c3ccccc3Br)o1)n2CCOC,-40%,u,0,-1%,32µM*,30%
O=C1c2ccccc2NC(c2cccnc2)N1c1ccccc1F (stereo unspecified),17%,8%,-3,2%,11µM*,7%
O=C(Nc1cccnc1)c1sc(Nc2ccccc2F)nc1-c1ccccc1,-37%,2%,0,2%,18µM*,-2%
COCCn1c(N)c(C(=O)c2cccc(S(=O)(=O)N3CCCCCC3)c2)c(=O)[nH]c1=O,14%,x,0,-1%,2%,6%
CC(C)[C@H](NC(=O)c1ccccc1Cl)C(=O)OCc1cc([N+](=O)[O-])cc2c1OCOC2,20%,-2%,-3,-1%,22µM*,-29%
CC(C)(C)OC(=O)NCc1nnc(C(C(=O)OCc2ccccc2)c2ccccc2)s1 (stereo unspecified),x,x,x,x,x,1%
COc1ccc(C(CNC(=O)c2cccc(S(=O)(=O)N3CCOCC3)c2)N2CCOCC2)cc1 (stereo unspecified),-2%,x,-6,-1%,1%,-1%
COc1ccc(CCNC(=O)CSc2ccc3ccccc3c2)cc1OC,0%,0%,-4,1%,1%,10%
c1ccc2c3c(cc(N4CCOCC4)c2c1)OC1(N2CCOCC2)CCCCC1O3 (stereo unspecified),-8%,-1%,0,-2%,32µM*,-7%
COC(=O)c1ccc(NC(=O)c2cccnc2)cc1,-52%,-11%,1,1%,-2%,1%
COc1ccccc1N(C)S(=O)(=O)c1ccc(Cl)c(C(=O)N2CCC2)c1,-12%,x,0,0%,18µM*,-2%
CCC(C)NC(=O)CSC1=Nc2ccccc2C2=NC(c3ccccc3)C(=O)N12 (stereo unspecified),1%,5%,2,u,16µM*,13%
CCOc1ccc(S(=O)(=O)Nc2ccccc2C(=O)NCC2CCCO2)cc1 (stereo unspecified),11%,-24%,-4,0%,28µM*,1%
SMILES,Integrin act MD,PKM2 act,IL2 activator,USP2a block,ClpP mod,Pin1 inh
COc1cc(C=O)ccc1OCc1cccc(Br)c1,29%,10%,0,1%,25µM*,2%
CCS(=O)(=O)c1ncc(Cl)c(C(=O)N2CCN(c3cccc(Cl)c3)CC2)n1,x,x,x,x,1%,21%
Cc1nn(-c2ccccc2)c2[nH]c(=O)cc(C(F)F)c12,-5%,x,0,-1%,-6%,-1%
CC1=C(C(=O)OCc2ccc3nsnc3c2)N2C(=O)[C@@H](NC(=O)OCc3ccc4nsnc4c3)[C@H]2SC1,x,x,x,x,-9%,x
CCCCCCn1c(SCC#N)nc2ccccc2c1=O,x,x,x,x,0%,0%
CCC(=O)N1C2=C(c3ccccc3[C@@H]1CC(=O)Nc1ccc3ccccc3c1)[C@@H]1C(=O)N(c3ccccc3)C(=O)[C@@H]1[C@H](C)C2,x,-10%[11.5 µM],x,x,x,x
O=C(O)c1cc2cccc([N+](=O)[O-])c2[nH]1,x,x,x,x,1%,x
COC(=O)Nc1nnc(/C=C/c2ccc(OC)cc2)s1,1%,-28%,-1,3%,22µM*,12%
N#Cc1nc(Nc2ccc(F)cc2)nc(NC2CCCC2)n1,x,x,x,x,x,-3%
COc1cccc(-c2ccc(C#N)c(OC(=O)c3ccc(Cl)cc3)n2)c1,1%,-6%,0,5%,-13%,-4%
O=C(NCCOC(=O)c1ccc(C(=O)OCCNC(=O)c2cccnc2)s1)c1cccnc1,14%,16µM*,2,-2%,-1%,-1%
Cc1ccc(S(=O)(=O)N2CCCN(S(=O)(=O)c3ccc4c(c3)OCCO4)CC2)cc1,-10%,0.35µM*,1,2%,0%,3%
Cc1cc(N2CCN(Cc3ccccc3)CC2)n2nc(C)c(-c3ccccc3)c2n1,24%,5%,0,5%,32µM*,-6%
Cc1cnnc2ccccc12,x,x,x,x,-1%,x
Clc1ccc2c(ccc[n+]2CCC2CCCCC2)c1,x,x,x,x,-19%,x
Cc1cccc(-n2cc(-c3ccccc3)c3c(N4CCC(C)CC4)ncnc32)c1,x,x,x,x,28µM*,4%
CCn1cnc2c(Nc3ccc(CCC(=O)N=C(N)N)cc3)nc(C#N)nc21,x,x,x,x,x,7%
O=C(CNC(=O)C1CCCCC1)OCc1cc(=O)oc2ccc3ccccc3c12,0%,-1%,-3,2%,25µM*,-1%
Cc1nn(C)cc1C(C)NC(=O)c1cc(COc2cccc3cnccc23)on1 (stereo unspecified),-24%,1%,-4,-2%,16µM*,8%
CCCn1nc(C(=O)Nc2ccc(S(=O)(=O)Nc3nccs3)cc2)c2ccccc2c1=O,5%,4%,1,3%,25µM*,u

# Assay outcomes from PubChem BioAssay.
